Tests used:
Assay in all cases: log2 ratio of Biotin-Ahx-Ub-VS probe labelling (fragment/DMSO); higher = less target engagement (more negative = stronger competition), active = hit call of the paper (q ≤ 0.05, log2 ratio ≤ -1)
Conditions in all cases: compound concentration: 200 uM; treatment time: 3 h
[1] = target: USP34 (UniProt Q70CQ2)
Summary of the method: (§1)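 Values give the average log2 ratio of fragment to vehicle, assessed by unpaired t-test on global-median-normalised Spectronaut label-free quantities. Proteins needed ≥2 unique peptides. HEK293T lysate (495 µg per sample) was treated in triplicate with fragment at 200 µM or vehicle for 3 h and then with Biotin-Ahx-Ub-VS at 0.5 µM final for 1 h. Labelled DUBs were NeutrAvidin-enriched, digested and run by diaPASEF LC-MS/MS.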

[2] = target: T1, USP36 (UniProt Q9P275)
T1 sequence (whole entry): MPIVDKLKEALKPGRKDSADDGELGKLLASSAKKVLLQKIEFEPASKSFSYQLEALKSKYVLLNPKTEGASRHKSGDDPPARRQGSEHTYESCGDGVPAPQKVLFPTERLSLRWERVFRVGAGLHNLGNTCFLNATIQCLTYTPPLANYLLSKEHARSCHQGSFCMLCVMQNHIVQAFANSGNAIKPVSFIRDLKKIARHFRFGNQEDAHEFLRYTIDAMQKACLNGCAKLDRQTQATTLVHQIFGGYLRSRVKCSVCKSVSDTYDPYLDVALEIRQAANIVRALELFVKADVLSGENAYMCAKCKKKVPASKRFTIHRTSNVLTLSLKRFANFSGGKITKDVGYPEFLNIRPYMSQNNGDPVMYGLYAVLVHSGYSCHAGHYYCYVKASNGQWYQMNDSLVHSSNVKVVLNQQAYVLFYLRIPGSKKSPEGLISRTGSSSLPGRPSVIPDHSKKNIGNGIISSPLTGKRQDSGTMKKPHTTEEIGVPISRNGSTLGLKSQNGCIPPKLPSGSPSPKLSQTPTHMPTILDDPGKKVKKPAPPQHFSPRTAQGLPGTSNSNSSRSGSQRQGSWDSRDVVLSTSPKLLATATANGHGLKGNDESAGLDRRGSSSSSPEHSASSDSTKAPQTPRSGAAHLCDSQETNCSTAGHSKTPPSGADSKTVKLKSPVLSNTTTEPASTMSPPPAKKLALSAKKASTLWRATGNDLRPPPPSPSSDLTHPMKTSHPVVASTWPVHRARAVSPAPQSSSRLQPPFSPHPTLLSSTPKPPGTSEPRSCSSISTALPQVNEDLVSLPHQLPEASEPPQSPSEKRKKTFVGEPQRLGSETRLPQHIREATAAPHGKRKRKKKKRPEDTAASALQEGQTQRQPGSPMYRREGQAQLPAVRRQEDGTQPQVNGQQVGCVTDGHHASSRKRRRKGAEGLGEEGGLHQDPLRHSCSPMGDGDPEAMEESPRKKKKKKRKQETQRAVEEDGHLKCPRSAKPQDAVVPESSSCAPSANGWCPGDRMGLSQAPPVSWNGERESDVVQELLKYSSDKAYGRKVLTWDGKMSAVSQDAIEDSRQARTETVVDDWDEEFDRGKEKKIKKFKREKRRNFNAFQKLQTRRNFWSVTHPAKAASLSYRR
Summary of the method: as §1

[3] = target: T2, USP38 (UniProt Q8NB14)
T2 sequence (whole entry): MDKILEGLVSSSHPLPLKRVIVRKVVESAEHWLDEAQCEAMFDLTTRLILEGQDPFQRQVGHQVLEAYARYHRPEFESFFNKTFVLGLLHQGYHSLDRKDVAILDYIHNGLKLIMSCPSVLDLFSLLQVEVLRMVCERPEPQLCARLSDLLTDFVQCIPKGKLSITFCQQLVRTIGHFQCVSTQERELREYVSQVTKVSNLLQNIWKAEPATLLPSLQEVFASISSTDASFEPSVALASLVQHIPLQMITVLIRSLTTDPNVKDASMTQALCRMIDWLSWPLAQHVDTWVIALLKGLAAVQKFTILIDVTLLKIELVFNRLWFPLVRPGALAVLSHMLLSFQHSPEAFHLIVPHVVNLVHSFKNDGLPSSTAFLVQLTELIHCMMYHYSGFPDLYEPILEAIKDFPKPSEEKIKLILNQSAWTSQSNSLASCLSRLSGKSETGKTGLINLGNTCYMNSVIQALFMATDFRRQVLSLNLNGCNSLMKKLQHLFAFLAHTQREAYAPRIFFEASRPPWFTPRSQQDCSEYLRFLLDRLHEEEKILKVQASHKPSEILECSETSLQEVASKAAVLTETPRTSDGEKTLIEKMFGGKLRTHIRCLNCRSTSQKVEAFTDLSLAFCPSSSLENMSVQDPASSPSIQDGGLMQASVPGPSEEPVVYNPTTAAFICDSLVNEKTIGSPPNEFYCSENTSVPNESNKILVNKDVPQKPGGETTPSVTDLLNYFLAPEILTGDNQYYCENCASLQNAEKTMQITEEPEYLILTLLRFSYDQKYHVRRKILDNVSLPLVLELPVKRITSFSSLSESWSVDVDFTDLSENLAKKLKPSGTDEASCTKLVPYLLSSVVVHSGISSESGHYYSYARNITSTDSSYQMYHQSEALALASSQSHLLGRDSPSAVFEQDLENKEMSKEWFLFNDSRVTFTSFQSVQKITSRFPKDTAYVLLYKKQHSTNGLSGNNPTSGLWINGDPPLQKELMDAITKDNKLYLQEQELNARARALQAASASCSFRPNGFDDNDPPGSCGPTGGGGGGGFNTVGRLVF
Summary of the method: as §1

[4] = target: T3, USP39 (UniProt Q53GS9)
T3 sequence (whole entry): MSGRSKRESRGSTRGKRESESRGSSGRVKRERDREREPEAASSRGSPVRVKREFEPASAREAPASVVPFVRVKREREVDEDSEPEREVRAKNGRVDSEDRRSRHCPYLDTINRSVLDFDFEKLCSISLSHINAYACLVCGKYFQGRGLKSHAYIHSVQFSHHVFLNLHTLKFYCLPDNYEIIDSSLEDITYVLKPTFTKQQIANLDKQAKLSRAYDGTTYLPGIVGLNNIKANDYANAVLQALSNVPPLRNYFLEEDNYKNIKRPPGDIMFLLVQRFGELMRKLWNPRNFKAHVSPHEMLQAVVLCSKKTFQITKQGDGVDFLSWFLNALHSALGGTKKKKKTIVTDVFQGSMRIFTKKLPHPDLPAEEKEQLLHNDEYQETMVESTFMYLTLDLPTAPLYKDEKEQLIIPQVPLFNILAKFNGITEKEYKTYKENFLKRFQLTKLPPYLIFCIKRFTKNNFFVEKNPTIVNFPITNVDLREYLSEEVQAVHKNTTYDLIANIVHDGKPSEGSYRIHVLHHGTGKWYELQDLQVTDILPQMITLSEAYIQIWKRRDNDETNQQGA
Summary of the method: as §1

[5] = target: T4, USP4 (UniProt Q13107)
T4 sequence (whole entry): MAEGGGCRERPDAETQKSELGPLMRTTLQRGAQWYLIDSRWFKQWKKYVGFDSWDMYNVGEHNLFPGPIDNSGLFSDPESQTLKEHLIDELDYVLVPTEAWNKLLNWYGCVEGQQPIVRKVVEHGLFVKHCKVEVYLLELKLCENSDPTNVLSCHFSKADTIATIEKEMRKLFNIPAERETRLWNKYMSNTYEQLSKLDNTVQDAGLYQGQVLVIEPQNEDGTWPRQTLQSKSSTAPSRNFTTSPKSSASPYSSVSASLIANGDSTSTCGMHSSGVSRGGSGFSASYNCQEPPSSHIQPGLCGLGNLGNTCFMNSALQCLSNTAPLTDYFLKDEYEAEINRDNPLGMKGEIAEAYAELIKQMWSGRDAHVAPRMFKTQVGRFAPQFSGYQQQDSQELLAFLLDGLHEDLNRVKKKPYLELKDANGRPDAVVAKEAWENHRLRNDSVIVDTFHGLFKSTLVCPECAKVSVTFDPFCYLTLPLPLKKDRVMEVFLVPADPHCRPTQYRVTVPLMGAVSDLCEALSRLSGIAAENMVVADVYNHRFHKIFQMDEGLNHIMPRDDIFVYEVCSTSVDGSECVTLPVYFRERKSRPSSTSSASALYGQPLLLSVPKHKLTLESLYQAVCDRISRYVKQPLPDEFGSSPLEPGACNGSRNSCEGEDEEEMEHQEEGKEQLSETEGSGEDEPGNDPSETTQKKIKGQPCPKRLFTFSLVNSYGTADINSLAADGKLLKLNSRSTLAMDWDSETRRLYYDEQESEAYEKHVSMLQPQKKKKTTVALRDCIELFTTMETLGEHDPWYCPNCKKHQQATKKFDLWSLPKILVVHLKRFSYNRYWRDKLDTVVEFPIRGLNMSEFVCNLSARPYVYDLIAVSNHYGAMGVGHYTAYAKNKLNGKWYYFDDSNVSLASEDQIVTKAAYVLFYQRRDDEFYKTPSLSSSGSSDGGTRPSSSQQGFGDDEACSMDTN
Summary of the method: as §1

Measured: log2 ratio of Biotin-Ahx-Ub-VS probe labelling

Chain of USP34 (Q70CQ2 whole entry, the tested form may be a part): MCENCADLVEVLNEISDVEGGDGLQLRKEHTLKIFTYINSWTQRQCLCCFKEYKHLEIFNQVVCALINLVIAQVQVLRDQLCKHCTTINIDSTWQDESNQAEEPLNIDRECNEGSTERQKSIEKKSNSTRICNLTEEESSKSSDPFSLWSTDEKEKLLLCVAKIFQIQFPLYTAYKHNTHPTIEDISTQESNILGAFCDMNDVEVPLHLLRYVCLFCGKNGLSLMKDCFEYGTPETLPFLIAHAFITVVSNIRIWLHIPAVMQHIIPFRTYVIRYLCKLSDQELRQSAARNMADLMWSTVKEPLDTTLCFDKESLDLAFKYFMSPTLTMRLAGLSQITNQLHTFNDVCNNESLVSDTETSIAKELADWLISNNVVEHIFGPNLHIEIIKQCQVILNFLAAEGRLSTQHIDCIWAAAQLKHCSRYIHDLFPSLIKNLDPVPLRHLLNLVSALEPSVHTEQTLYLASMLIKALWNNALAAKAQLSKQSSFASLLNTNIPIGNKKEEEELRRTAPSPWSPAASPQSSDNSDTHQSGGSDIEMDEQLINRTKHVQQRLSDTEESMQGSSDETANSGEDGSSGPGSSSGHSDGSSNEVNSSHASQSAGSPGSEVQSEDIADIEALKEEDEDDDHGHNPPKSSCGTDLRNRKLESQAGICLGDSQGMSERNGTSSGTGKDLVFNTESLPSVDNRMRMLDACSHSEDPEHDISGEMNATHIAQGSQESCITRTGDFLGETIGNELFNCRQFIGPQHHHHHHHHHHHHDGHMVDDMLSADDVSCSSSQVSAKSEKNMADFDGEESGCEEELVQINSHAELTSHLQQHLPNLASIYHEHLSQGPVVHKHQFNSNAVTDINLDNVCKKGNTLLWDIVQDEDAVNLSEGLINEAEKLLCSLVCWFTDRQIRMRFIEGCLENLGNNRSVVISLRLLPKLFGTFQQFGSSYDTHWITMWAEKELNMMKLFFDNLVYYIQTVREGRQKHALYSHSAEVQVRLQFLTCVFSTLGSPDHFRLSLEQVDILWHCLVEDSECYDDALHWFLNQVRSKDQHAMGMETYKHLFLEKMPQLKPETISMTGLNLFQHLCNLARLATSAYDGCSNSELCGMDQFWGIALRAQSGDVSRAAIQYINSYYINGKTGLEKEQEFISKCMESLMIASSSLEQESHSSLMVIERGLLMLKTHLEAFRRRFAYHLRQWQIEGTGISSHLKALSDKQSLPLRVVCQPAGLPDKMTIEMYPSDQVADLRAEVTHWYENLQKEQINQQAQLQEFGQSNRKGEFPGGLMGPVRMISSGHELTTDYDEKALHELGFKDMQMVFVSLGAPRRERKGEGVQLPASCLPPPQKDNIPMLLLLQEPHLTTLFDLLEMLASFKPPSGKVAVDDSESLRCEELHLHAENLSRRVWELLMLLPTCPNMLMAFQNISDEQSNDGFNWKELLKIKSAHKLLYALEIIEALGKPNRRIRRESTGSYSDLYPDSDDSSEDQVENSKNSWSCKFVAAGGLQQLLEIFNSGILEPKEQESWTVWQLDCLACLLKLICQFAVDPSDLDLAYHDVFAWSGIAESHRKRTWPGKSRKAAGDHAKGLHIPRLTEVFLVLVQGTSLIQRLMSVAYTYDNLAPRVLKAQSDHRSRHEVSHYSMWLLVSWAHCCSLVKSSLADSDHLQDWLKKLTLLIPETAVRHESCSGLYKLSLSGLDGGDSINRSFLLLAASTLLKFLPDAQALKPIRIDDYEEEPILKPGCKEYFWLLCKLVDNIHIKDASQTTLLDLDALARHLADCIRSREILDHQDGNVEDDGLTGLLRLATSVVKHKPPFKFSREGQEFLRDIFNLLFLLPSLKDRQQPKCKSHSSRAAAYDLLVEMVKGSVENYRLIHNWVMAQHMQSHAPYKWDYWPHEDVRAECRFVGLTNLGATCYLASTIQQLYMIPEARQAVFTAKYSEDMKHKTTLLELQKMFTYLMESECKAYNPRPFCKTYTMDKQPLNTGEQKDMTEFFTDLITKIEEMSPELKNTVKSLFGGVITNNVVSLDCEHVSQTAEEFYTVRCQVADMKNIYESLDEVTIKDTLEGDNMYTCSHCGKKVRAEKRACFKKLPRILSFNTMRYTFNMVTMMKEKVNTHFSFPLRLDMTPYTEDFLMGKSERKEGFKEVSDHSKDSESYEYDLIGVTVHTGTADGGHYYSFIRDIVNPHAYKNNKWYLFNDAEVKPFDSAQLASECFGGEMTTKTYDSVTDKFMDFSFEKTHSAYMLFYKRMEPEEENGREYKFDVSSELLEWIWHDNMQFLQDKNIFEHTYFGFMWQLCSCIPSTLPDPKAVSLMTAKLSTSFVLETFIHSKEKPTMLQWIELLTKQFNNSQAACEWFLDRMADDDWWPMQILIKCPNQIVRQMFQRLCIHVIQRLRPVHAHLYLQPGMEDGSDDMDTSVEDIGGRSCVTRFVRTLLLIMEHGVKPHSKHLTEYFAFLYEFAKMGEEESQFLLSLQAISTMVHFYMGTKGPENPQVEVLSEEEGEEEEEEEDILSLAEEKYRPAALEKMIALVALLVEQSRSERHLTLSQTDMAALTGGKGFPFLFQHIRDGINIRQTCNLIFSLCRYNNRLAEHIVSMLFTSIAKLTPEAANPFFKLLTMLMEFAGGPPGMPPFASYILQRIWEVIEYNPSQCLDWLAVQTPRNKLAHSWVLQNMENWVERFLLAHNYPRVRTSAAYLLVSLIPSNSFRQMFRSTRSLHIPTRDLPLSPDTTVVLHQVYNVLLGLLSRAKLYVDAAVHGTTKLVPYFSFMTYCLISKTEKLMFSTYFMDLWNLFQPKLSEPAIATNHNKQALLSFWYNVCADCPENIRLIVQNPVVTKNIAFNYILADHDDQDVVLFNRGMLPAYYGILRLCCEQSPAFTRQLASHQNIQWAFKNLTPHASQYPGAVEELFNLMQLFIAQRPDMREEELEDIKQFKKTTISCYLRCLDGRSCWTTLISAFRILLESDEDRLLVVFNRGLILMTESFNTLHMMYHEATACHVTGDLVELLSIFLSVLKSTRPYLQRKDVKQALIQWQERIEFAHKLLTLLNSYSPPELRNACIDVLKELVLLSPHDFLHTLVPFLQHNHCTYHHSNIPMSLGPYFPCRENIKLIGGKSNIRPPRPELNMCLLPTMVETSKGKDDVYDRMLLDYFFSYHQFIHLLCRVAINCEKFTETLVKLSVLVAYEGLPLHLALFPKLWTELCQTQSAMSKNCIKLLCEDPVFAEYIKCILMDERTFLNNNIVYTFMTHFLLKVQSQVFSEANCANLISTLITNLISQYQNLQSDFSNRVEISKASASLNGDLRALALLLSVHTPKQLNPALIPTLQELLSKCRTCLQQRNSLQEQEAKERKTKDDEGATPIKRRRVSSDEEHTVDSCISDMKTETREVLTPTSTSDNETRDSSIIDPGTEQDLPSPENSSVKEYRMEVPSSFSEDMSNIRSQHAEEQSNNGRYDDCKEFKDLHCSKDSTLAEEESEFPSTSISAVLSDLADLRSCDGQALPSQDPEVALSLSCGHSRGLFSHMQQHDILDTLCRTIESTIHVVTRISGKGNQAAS

Cl.Cn1cnc2cc(CNC(=O)CCl)ccc21
inactive: [1] -0.0912 | [2] -0.188 | [3] -0.21 | [4] -0.337 | [5] -0.0327
